# Key:
# Test in all cases: DAPPL (digital affinity profiling via proximity ligation, sequencing); 10 mM Tris-HCl pH 7.5, 50 mM NaCl, 1 mM DTT, 4% glycerol, room temperature, 30 min; GST-TFs on glutathione beads, 16-mer random dsDNA library, 0.1% formaldehyde crosslink after washing; high values mean tight binding
# FLI1 = molecular target: T1, FLI1 (Homo sapiens, UniProt Q01543 1-452); conditions: protein: recombinant; tags: N-terminal GST; dsDNA, one strand shown
# T1 sequence: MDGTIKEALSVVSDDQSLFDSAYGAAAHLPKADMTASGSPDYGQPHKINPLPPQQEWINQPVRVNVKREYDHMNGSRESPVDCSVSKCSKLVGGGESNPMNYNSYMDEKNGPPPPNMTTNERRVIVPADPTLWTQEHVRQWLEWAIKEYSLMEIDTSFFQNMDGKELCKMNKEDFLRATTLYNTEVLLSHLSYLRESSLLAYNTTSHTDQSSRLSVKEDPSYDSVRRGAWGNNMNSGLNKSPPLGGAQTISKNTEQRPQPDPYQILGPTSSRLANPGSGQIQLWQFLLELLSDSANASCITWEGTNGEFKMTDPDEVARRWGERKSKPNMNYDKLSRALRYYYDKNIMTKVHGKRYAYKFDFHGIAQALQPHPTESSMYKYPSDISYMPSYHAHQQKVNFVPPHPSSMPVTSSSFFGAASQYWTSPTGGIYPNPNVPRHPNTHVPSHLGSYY
# Outline: (§1)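 Human transcription factors carrying a GST fusion were produced in yeast, bound to glutathione beads, tagged with DNA barcodes and pooled together with a tag-only sample. Each pool was held with 200 nmole of a random double-stranded 16-mer DNA library in Tris/NaCl/DTT/glycerol buffer for 30 min at room temperature, then washed, crosslinked in 0.1% formaldehyde, proximity-ligated with BsaI/T4 ligase (1 h, 37 °C), PCR-amplified and sequenced on an Illumina NextSeq500. Binding signal is the read frequency of each hexamer for a given factor divided by its frequency in the tag-only sample.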
# ELK1 = molecular target: T2, ELK1 (Homo sapiens, UniProt P19419 1-428); conditions: protein: recombinant; tags: N-terminal GST; dsDNA, one strand shown
# T2 sequence: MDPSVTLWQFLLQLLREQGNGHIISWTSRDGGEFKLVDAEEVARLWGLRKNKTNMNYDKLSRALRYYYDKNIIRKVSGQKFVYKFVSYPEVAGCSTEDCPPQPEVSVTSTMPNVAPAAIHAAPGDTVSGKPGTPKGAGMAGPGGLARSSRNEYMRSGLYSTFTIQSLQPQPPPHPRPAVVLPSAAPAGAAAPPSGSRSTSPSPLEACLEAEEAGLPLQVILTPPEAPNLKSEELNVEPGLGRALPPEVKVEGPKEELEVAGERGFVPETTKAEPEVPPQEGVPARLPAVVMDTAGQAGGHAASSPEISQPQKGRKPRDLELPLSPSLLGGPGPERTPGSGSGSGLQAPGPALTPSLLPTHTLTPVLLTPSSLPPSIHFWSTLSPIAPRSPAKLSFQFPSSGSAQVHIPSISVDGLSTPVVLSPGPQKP
# Outline: as §1
# GABPA = molecular target: T3, GABPA (Homo sapiens, UniProt Q06546 1-454); conditions: protein: recombinant; tags: N-terminal GST; dsDNA, one strand shown
# T3 sequence: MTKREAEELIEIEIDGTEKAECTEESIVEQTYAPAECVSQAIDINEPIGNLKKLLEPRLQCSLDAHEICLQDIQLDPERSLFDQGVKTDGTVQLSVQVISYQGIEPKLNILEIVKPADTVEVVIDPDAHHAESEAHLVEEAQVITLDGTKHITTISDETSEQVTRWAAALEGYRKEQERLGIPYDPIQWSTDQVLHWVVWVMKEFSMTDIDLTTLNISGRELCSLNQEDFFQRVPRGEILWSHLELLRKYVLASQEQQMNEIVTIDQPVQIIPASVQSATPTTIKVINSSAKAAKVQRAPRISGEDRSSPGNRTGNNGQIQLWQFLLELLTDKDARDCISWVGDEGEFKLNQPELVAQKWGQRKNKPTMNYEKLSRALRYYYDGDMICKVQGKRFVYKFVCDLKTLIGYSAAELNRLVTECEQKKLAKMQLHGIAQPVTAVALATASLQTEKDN
# Outline: as §1
# ERG = molecular target: T4, ERG (Homo sapiens, UniProt P11308 1-479); conditions: protein: recombinant; tags: N-terminal GST; dsDNA, one strand shown
# T4 sequence: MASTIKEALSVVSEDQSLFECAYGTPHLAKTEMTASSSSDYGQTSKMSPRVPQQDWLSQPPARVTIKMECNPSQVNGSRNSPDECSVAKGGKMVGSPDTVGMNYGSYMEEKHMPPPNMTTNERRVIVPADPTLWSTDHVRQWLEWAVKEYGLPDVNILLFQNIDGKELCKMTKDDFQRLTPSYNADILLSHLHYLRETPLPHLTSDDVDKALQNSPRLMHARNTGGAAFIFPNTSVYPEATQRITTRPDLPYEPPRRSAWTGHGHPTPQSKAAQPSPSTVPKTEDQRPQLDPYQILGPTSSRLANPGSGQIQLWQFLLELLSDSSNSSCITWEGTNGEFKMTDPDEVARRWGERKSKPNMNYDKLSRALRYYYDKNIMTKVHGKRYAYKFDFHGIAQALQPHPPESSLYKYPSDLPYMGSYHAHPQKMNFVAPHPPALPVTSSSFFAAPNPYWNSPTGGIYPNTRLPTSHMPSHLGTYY
# Outline: as §1
# ELF1 = ELF1 (Homo sapiens, UniProt P32519 1-619); conditions: protein: recombinant; tags: N-terminal GST; dsDNA, one strand shown
# ELF1, sequence (P32519 whole entry): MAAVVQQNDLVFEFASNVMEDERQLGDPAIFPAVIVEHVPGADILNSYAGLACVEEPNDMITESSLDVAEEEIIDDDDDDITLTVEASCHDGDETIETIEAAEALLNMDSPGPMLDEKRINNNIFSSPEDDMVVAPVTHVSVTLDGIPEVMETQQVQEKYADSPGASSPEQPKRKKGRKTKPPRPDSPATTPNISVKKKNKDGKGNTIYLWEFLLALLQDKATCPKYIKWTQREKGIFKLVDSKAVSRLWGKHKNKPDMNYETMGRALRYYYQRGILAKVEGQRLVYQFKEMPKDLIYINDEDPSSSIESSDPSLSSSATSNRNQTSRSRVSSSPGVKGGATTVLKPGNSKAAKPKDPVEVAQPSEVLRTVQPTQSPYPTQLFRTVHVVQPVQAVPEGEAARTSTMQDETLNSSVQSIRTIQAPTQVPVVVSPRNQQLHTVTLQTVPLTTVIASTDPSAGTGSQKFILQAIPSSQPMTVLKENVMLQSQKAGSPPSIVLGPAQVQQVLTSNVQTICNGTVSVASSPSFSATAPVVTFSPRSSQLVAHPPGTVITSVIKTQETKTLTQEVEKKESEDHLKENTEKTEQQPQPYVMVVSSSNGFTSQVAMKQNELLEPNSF
# Outline: as §1
# EHF = molecular target: T5, EHF (Homo sapiens, UniProt Q9NZC4 1-300); conditions: protein: recombinant; tags: N-terminal GST; dsDNA, one strand shown
# T5 sequence: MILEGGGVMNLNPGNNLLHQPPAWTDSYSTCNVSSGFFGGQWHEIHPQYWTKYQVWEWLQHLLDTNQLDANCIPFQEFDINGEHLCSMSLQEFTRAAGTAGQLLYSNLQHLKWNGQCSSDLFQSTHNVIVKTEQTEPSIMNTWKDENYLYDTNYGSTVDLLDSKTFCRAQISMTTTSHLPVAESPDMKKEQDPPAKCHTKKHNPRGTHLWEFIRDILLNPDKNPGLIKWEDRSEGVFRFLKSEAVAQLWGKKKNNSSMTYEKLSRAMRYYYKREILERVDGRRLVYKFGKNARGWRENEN
# Outline: as §1
# SPI1 = SPI1 (Homo sapiens, UniProt P17947 1-270); conditions: protein: recombinant; tags: N-terminal GST; dsDNA, one strand shown
# Outline: as §1
# SPIB = SPIB (Homo sapiens, UniProt Q01892 1-262); conditions: protein: recombinant; tags: N-terminal GST; dsDNA, one strand shown
# SPIB, sequence (Q01892 whole entry): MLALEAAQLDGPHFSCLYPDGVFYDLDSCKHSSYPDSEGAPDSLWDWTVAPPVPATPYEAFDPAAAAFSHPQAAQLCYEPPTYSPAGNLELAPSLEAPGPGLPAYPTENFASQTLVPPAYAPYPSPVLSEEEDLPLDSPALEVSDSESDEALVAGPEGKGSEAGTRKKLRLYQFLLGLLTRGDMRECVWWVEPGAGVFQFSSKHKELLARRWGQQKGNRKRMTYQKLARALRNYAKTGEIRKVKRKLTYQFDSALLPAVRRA
# Outline: as §1
# ELK3 = molecular target: T6, ELK3 (Homo sapiens, UniProt P41970 1-407); conditions: protein: recombinant; tags: N-terminal GST; dsDNA, one strand shown
# T6 sequence: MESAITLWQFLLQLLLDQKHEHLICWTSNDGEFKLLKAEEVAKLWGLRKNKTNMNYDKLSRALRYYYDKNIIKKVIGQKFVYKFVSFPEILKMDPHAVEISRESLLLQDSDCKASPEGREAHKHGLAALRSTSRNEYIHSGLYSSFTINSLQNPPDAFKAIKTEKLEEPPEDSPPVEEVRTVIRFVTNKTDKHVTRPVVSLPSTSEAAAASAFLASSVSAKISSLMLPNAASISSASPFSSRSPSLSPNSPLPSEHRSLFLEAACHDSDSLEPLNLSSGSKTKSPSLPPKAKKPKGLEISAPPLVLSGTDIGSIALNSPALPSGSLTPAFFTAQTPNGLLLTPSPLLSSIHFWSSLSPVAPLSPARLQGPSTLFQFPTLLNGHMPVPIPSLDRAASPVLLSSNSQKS
# Outline: as §1
# FEV = molecular target: T7, FEV (Homo sapiens, UniProt Q99581 1-238); conditions: protein: recombinant; tags: N-terminal GST; dsDNA, one strand shown
# T7 sequence: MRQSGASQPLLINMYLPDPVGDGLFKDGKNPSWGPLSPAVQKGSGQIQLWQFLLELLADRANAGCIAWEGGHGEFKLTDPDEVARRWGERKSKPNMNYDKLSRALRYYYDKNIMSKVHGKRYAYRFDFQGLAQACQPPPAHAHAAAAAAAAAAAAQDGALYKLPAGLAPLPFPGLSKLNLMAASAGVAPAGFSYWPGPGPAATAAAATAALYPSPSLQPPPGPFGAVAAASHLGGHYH
# Outline: as §1
# ETV5 = ETV5 (Homo sapiens, UniProt P41161 1-510); conditions: protein: recombinant; tags: N-terminal GST; dsDNA, one strand shown
# ETV5, sequence (P41161 whole entry): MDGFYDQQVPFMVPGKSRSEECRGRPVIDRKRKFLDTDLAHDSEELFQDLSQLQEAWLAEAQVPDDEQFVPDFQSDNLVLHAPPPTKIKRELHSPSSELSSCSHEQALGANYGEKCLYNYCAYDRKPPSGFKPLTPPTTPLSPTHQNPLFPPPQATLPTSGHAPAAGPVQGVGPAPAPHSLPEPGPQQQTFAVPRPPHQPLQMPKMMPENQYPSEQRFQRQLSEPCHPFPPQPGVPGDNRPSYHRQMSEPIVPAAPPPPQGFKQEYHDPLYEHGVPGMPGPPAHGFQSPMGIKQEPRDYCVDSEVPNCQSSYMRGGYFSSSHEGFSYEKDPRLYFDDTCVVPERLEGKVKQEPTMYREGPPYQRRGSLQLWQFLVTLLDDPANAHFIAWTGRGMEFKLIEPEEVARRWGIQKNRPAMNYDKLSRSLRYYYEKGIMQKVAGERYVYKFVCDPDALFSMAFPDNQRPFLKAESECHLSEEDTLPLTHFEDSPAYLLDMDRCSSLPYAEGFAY
# Outline: as §1
# HSF1 = HSF1 (Homo sapiens, UniProt Q00613 1-529); conditions: protein: recombinant; tags: N-terminal GST; chain copies: 3; dsDNA, one strand shown
# HSF1, sequence (Q00613 whole entry): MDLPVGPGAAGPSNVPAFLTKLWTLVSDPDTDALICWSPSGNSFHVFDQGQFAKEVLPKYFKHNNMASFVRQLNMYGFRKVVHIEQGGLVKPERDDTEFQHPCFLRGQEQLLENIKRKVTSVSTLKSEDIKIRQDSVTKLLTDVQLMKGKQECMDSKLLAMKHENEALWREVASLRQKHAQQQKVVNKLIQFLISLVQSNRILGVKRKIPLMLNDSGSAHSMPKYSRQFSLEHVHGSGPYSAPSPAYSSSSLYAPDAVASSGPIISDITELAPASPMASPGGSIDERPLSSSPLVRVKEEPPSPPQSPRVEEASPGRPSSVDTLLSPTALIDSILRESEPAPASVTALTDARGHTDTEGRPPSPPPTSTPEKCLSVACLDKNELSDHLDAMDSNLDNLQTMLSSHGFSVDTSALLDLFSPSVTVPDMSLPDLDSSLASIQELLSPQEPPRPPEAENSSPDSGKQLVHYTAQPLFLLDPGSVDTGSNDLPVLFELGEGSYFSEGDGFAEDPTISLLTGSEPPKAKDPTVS
# Outline: as §1
# SPIC = molecular target: T8, SPIC (Homo sapiens, UniProt Q8N5J4 1-248); conditions: protein: recombinant; tags: N-terminal GST; dsDNA, one strand shown
# T8 sequence: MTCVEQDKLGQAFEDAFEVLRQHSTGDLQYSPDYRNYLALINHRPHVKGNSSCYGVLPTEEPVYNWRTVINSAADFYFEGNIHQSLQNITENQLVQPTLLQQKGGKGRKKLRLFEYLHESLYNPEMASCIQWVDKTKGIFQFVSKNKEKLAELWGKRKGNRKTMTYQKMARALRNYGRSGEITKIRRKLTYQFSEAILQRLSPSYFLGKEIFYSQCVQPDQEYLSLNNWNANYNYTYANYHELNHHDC
# Outline: as §1
# ELF4 = ELF4 (Homo sapiens, UniProt Q99607 1-663); conditions: protein: recombinant; tags: N-terminal GST; dsDNA, one strand shown
# ELF4, sequence (Q99607 whole entry): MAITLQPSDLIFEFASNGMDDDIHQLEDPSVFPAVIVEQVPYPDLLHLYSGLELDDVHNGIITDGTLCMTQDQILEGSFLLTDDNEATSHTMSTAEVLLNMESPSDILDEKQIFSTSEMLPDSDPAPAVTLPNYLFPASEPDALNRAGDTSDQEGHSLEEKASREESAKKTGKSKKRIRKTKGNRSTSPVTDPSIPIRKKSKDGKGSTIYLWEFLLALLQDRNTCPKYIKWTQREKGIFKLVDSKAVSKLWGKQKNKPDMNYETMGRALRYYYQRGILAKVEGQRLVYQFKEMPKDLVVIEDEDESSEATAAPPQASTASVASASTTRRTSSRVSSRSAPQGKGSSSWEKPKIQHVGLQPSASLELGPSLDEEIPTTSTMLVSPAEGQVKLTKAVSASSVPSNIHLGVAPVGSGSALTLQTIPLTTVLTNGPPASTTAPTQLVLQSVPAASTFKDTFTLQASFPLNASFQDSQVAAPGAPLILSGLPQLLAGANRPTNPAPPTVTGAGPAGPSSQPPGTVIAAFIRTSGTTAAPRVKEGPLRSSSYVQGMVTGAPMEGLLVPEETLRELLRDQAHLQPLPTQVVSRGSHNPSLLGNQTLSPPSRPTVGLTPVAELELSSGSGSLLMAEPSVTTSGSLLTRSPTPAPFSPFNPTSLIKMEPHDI
# Outline: as §1
# ELK4 = molecular target: T9, ELK4 (Homo sapiens, UniProt P28324-2 1-405); conditions: protein: recombinant; tags: N-terminal GST; dsDNA, one strand shown
# T9 sequence: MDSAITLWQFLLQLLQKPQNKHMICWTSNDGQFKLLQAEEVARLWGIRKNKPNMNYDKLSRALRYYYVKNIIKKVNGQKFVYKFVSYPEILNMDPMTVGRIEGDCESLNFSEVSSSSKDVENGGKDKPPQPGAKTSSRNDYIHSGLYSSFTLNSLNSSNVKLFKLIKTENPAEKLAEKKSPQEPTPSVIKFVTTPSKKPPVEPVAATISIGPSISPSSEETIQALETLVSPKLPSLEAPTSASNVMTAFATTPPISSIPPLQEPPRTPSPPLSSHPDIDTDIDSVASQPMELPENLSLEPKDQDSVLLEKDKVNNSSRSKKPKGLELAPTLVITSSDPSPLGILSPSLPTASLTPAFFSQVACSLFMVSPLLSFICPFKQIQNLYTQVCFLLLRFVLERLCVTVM
# Outline: as §1
# ETV2 = molecular target: T10, ETV2 (Homo sapiens, UniProt O00321 1-342); conditions: protein: recombinant; tags: N-terminal GST; dsDNA, one strand shown
# T10 sequence: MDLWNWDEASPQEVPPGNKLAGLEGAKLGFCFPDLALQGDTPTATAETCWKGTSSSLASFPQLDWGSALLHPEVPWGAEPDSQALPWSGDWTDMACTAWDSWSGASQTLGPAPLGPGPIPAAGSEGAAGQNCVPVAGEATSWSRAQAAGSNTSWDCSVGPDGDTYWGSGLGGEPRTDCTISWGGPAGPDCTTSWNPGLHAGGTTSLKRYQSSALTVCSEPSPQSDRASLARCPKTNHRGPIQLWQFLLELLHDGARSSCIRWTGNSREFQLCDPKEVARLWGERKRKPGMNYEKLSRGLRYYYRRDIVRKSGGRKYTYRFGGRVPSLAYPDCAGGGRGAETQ
# Outline: as §1
# ELF3 = molecular target: T11, ELF3 (Homo sapiens, UniProt P78545 1-371); conditions: protein: recombinant; tags: N-terminal GST; dsDNA, one strand shown
# T11 sequence: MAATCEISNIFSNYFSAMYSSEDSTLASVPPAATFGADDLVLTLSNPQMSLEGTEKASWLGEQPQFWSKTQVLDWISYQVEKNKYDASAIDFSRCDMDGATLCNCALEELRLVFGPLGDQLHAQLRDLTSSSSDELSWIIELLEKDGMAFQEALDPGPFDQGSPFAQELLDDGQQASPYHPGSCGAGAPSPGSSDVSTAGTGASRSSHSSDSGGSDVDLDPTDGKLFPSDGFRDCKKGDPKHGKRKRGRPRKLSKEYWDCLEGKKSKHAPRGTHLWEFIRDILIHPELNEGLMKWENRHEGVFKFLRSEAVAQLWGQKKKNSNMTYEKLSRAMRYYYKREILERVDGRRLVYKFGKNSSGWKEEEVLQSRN
# Outline: as §1
# CRX = CRX (Homo sapiens, UniProt O43186 1-299); conditions: protein: recombinant; tags: N-terminal GST; dsDNA, one strand shown
# CRX, sequence (O43186 whole entry): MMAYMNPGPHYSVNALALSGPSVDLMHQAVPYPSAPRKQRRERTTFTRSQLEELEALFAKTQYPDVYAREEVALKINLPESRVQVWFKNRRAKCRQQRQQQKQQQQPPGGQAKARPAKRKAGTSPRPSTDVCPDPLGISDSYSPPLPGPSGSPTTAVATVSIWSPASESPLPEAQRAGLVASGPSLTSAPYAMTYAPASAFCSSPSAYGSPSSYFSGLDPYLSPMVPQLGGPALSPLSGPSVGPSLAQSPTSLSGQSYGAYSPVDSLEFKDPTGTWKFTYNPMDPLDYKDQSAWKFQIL
# Outline: as §1
# ETV1 = ETV1 (Homo sapiens, UniProt P50549 1-477); conditions: protein: recombinant; tags: N-terminal GST; dsDNA, one strand shown
# ETV1, sequence (P50549 whole entry): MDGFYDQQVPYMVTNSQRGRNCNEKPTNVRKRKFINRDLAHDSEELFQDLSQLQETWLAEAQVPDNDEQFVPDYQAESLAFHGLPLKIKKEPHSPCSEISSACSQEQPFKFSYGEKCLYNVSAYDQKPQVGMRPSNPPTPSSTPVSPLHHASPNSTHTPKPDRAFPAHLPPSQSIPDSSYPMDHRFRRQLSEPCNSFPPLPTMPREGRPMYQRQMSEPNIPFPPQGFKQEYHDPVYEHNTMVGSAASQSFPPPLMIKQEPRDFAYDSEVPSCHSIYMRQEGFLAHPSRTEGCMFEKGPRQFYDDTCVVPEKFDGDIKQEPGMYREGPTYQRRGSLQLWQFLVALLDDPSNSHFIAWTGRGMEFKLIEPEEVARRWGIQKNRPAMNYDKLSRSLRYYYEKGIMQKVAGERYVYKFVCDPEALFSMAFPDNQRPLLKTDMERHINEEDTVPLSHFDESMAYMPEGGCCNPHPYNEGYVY
# Outline: as §1
sequence,measurement,setting,value
CAAGAT,binding signal,FLI1,"1.04 fold enrichment (6-mer frequency, TF over GST control)"
same,binding signal,ELK1,"1.04 fold enrichment (6-mer frequency, TF over GST control)"
same,binding signal,GABPA,"1.17 fold enrichment (6-mer frequency, TF over GST control)"
same,binding signal,ERG,"1.05 fold enrichment (6-mer frequency, TF over GST control)"
same,binding signal,ELF1,"1.06 fold enrichment (6-mer frequency, TF over GST control)"
same,binding signal,EHF,"1.04 fold enrichment (6-mer frequency, TF over GST control)"
same,binding signal,SPI1,"1.01 fold enrichment (6-mer frequency, TF over GST control)"
same,binding signal,SPIB,"1.01 fold enrichment (6-mer frequency, TF over GST control)"
same,binding signal,ELK3,"1.14 fold enrichment (6-mer frequency, TF over GST control)"
same,binding signal,FEV,"1.02 fold enrichment (6-mer frequency, TF over GST control)"
same,binding signal,ETV5,"1.1 fold enrichment (6-mer frequency, TF over GST control)"
same,binding signal,HSF1,"1.18 fold enrichment (6-mer frequency, TF over GST control)"
same,binding signal,SPIC,"1.14 fold enrichment (6-mer frequency, TF over GST control)"
same,binding signal,ELF4,"1.18 fold enrichment (6-mer frequency, TF over GST control)"
same,binding signal,ELK4,"1.11 fold enrichment (6-mer frequency, TF over GST control)"
same,binding signal,ETV2,"1.09 fold enrichment (6-mer frequency, TF over GST control)"
same,binding signal,ELF3,"1.06 fold enrichment (6-mer frequency, TF over GST control)"
same,binding signal,CRX,"1.23 fold enrichment (6-mer frequency, TF over GST control)"
same,binding signal,ETV1,"1.06 fold enrichment (6-mer frequency, TF over GST control)"

# — publication PMC7862700, “An all-to-all approach to the identification of sequence-specific readers for epigenetic DNA modifications on cytosine”
